Measurements published in the supplement of paper PMC8387472.

Tests used:
Conditions in all cases: mESC; 2uM; 72 h treatment, harvest day 5
[1] = compound: CO[C@H]1/C=C/O[C@@]2(C)Oc3c(C)c(O)c4c(O)c(c(/C=N/N5CCN(C6CCCC6)CC5)c(O)c4c3C2=O)NC(=O)/C(C)=C\C=C\[C@H](C)[C@H](O)[C@@H](C)[C@@H](O)[C@@H](C)[C@H](OC(C)=O)[C@@H]1C [Rifapentine]; test: fraction of microhomology deletions among edited reads; higher = more MH deletions
[2] = compound: COc1ccccc1-c1cc(Nc2cccc(CS(N)(=O)=O)c2)ncn1; test: as above
[3] = compound: Cc1cc(C)nc(SCC(=O)Nc2ncc(Cc3cccc4ccccc34)s2)n1; test: as above
[4] = compound: Nc1cc(F)ccc1NC(=O)c1ccc(CNC(=O)/C=C/c2cccnc2)cc1 [Tucidinostat (Chidamide)]; test: as above
[5] = compound: Nc1nc2[nH]cc(CCc3ccc(C(=O)N[C@@H](CCC(=O)O)C(=O)O)cc3)c2c(=O)[nH]1 [Pemetrexed]; test: as above
[6] = compound: Nc1ncnc2c1c(-c1cnc3[nH]ccc3c1)nn2C1CCCC1; test: as above
[7] = compound: O=C(c1cccc(Cl)c1F)N1CCN(Cc2cccc(Nc3nccs3)n2)CC1; test: as above
[8] = compound: O=C1Cc2c([nH]c3ccc(Br)cc23)-c2ccccc2N1 [Kenpaullone]; test: as above
[9] = compound: O=c1c(-c2ccc(O)cc2)coc2cc(O)cc(O)c12 [Genistein]; test: as above
[10] = compound: O=c1cc(N2CCOCC2)oc2c(-c3ccc4c(c3)OCCO4)csc12; test: as above
[11] = compound: S=c1[nH]cnc2nc[nH]c12 [Mercaptopurine (6-MP)]; test: as above
[12] = compound: S=c1nc[nH]c2nc[nH]c12 [6-Mercaptopurine (6-MP) Monohydrate]; test: as above
[13] = compound: CC(=O)O/N=C1\C(=O)N(Cc2cc(Cl)ccc2Cl)c2ccc(Cl)cc21; test: fraction of 1-bp insertions among edited reads; higher = more 1-bp insertion outcomes
[14] = compound: CC(C)(C#N)c1ccc(N2C(=O)OCc3cnc4ccc(-c5cnc6ccccc6c5)cc4c32)cc1; test: as above
[15] = compound: CCCCOc1c(C(=O)c2c(F)cc(C)cc2F)c[nH]c2nncc1-2; test: as above
[16] = compound: CCN1CCN(CC(=O)Nc2ccc(-c3cccc4c(=O)cc(N5CCOCC5)oc34)c3sc4ccccc4c23)CC1; test: as above
[17] = compound: CCc1c2c(nc3ccc(OC(=O)N4CCC(N5CCCCC5)CC4)cc13)-c1cc3c(c(=O)n1C2)COC(=O)[C@]3(O)CC [Irinotecan HCl Trihydrate]; test: as above
[18] = compound: C[C@@H]1CN(CC(=O)Nc2ccc3c(c2)Cc2cccc(-c4cc(=O)cc(N5CCOCC5)o4)c2S3)C[C@H](C)O1; test: fraction of microhomology deletions among edited reads; higher = more MH deletions
[19] = compound: Cc1cccc(CC(=O)N2CCc3c2ccc(-c2cn(C)c4ncnc(N)c24)c3F)n1; test: as above
[20] = compound: NC(=O)c1ccc2nc(-c3ccc(Oc4ccc(Cl)cc4)cc3)[nH]c2c1 [Chk 2 inhibitor II (BML-277)]; test: as above

| Target | fraction of microhomology deletions among edited reads [1] | fraction of microhomology deletions among edited reads [2] | fraction of microhomology deletions among edited reads [3] | fraction of microhomology deletions among edited reads [4] | fraction of microhomology deletions among edited reads [5] | fraction of microhomology deletions among edited reads [6] | fraction of microhomology deletions among edited reads [7] | fraction of microhomology deletions among edited reads [8] | fraction of microhomology deletions among edited reads [9] | fraction of microhomology deletions among edited reads [10] | fraction of microhomology deletions among edited reads [11] | fraction of microhomology deletions among edited reads [12] | fraction of 1-bp insertions among edited reads [13] | fraction of 1-bp insertions among edited reads [14] | fraction of 1-bp insertions among edited reads [15] | fraction of 1-bp insertions among edited reads [16] | fraction of 1-bp insertions among edited reads [17] | fraction of microhomology deletions among edited reads [18] | fraction of microhomology deletions among edited reads [19] | fraction of microhomology deletions among edited reads [20] |
| --- | --- | --- | --- | --- | --- | --- | --- | --- | --- | --- | --- | --- | --- | --- | --- | --- | --- | --- | --- | --- |
| 31.0 (DMSO control at this site: 1-bp insertion 0.315, MH deletion 0.329, edited 0.026) ACCTCCACAGGCTGGGTGGCCCGGAGGCTGGGCGGCCCGGAGGCTGGGCTGGGCGAGTATC | 0.467 | 0.487 | 0.512 | 0.459 | 0.605 | 0.333 | 0.391 | 0.518 | 0.477 | 0.404 | 0.459 | 0.408 | 0.215 | 0.14 | 0.2 | 0.106 | 0.105 |  |  |  |
| 47.0 (DMSO control at this site: 1-bp insertion 0.095, MH deletion 0.585, edited 0.118) GAGTGGTCCCGAGCCAGGAACTGTGTGTGTTGCAGGGGGGCAGTAACTCCCCAACTCCCTC | 0.57 | 0.469 | 0.528 | 0.442 | 0.503 | 0.389 | 0.453 | 0.486 | 0.508 | 0.554 | 0.46 | 0.401 | 0.0999 | 0.09 | 0.121 | 0.0733 | 0.118 | 0.319 | 0.477 | 0.494 |
| 40.0 (DMSO control at this site: 1-bp insertion 0.072, MH deletion 0.192, edited 0.189) GCGAATCAACTGTTCAACAACAGCAGCAGCCACCTGGAGGACTACAGTGGCCTGTCCGTGT | 0.211 | 0.146 | 0.173 | 0.145 | 0.169 | 0.139 | 0.137 | 0.124 | 0.192 | 0.211 | 0.145 | 0.137 | 0.0727 | 0.0752 | 0.072 | 0.0486 | 0.0746 | 0.0486 | 0.156 | 0.181 |
| 45.0 (DMSO control at this site: 1-bp insertion 0.017, MH deletion 0.666, edited 0.101) TTACACAGCATGAACTGCTAGGTGATGATGTCAGATTCGGTTTTACTAACTTCTCCAAAAA | 0.624 | 0.614 | 0.608 | 0.624 | 0.574 | 0.54 | 0.598 | 0.561 | 0.601 | 0.67 | 0.614 | 0.557 | 0.0284 | 0.0222 | 0.0249 | 0.016 | 0.0413 | 0.515 | 0.655 | 0.617 |
| 30.0 (DMSO control at this site: 1-bp insertion 0.074, MH deletion 0.67, edited 0.142) GAGCTGGCATGAGTATTTGTGCCACATGGCTCCCACATGGCTCCACATGCAAGTTTGAAAC | 0.684 | 0.599 | 0.69 | 0.607 | 0.644 | 0.635 | 0.638 | 0.628 | 0.697 | 0.745 | 0.6 | 0.57 | 0.0901 | 0.0675 | 0.059 | 0.036 | 0.0999 | 0.335 | 0.586 | 0.67 |
| 38.0 (DMSO control at this site: 1-bp insertion 0.063, MH deletion 0.487, edited 0.17) GGGCTGGGTGCTAAAATGAGGAGCTCCAAGAAGACTGAGGTGAACCTGGAGGCCCCTGAGC | 0.507 | 0.46 | 0.483 | 0.458 | 0.548 | 0.432 | 0.439 | 0.414 | 0.462 | 0.476 | 0.474 | 0.468 | 0.0549 | 0.0615 | 0.0554 | 0.0485 | 0.0536 | 0.441 | 0.495 | 0.495 |
| 25.0 (DMSO control at this site: 1-bp insertion 0.017, MH deletion 0.774, edited 0.143) GGGCCTGAATGGTGTGGACATCTACTCGCTGGTGAGCTGGTGACTGAAAACATTCAGTGGC | 0.792 | 0.747 | 0.772 | 0.723 | 0.744 | 0.784 | 0.769 | 0.739 | 0.773 | 0.772 | 0.71 | 0.694 | 0.0158 | 0.0262 | 0.017 | 0.0169 | 0.0204 | 0.648 | 0.759 | 0.767 |
| 43.0 (DMSO control at this site: 1-bp insertion 0.134, MH deletion 0.714, edited 0.104) AGTTTAACTTACTCCGGCCAAAAAAGAACTGCACCTCTGGAGCGGGTTAGTGGTGGTGGTA | 0.683 | 0.663 | 0.639 | 0.68 | 0.625 | 0.662 | 0.686 | 0.658 | 0.671 | 0.688 | 0.614 | 0.592 | 0.0687 | 0.0941 | 0.0843 | 0.0439 | 0.113 | 0.698 | 0.717 | 0.677 |
| 15.0 GCGCCTCCAATGACCCAGTGGGATCCTACTCCATAATGGGATCCTGGGGATTCCTCGCTCC | 0.426 |  | 0.39 | 0.289 |  |  |  |  | 0.299 |  |  | 0.339 | 0.254 | 0.168 |  |  |  |  |  |  |
| 39.0 (DMSO control at this site: 1-bp insertion 0.328, MH deletion 0.371, edited 0.204) CTGCACAGTCACTTAGGATAGGAGAAGATGATGTATAGGGTTTAGTGGGAGATGTTGCAAG | 0.414 | 0.303 | 0.361 | 0.287 | 0.407 | 0.286 | 0.32 | 0.264 | 0.404 | 0.406 | 0.356 | 0.371 | 0.334 | 0.385 | 0.418 | 0.163 | 0.423 | 0.105 | 0.372 | 0.372 |
